Our source for the glomerular separation values is the supplement of paper PMC7366291.

Where a name gives a salt, the structure may show the parent alone. ± gives the standard deviation.

The subject of this assay is Danio rerio Tg(wt1b:EGFP) embryo, pronephros. The experiment in a line: glomerular separation, fold change vs DMSO control; higher = glomeruli further apart (abnormal). Particulars: 25 µM; exposure: 24-48 hpf. In short, it runs like this: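 Dechorionated Tg(wt1b:EGFP) zebrafish embryos were treated with 25 μM compound in 0.5% DMSO, in HEPES-buffered E3 with 0.003% PTU, from 24 to 48 hpf at 28.5°C. On maximum projections of dorsal pronephros images, 16 hand-placed reference points in Fiji gave distances and angles, and values more than 2 SD from the feature mean were left out. Results are fold changes over the mean of same-day DMSO-treated embryos.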
Turning to `CC(=O)CC(c1ccc([N+](=O)[O-])cc1)c1c(O)c2ccccc2oc1=O` (stereo not given) [Acenocoumarol], the glomerular separation amounted to 0.834 ± 0.45. The value for `COC(=O)Nc1nc2cc(Sc3ccccc3)ccc2[nH]1` [Fenbendazole] was 4 ± 2.6; that for `O=c1[nH]c(=O)n(C2CCCO2)cc1F` (stereo not given) [Tegafur] was 1.02 ± 0.41; that for `CCN1C(=O)NC(c2ccccc2)C1=O` (stereo not given) [Ethotoin] was 0.796 ± 0.17. `Nc1ccc(S(=O)(=O)c2ccc(N)cc2)cc1` [Dapsone] showed a glomerular separation of 1.08 ± 0.44.

With `Cn1c([N+](=O)[O-])cnc1COC(N)=O` [Ronidazole], the glomerular separation amounted to 0.869 ± 0.18. The value for `Cc1noc(NS(=O)(=O)c2ccc(N)cc2)c1C` [Sulfisoxazole] was 0.975 ± 0.37; that for `Nc1ncn(C2OC(CO)C(O)C2O)c(=O)n1` (stereo not given) [Azacytidine-5] was 0.981 ± 0.4; that for `Cc1ccc(S(=O)(=O)NC(=O)NN2CC3CCCC3C2)cc1` (stereo not given) [Gliclazide] was 0.87 ± 0.46.

`NC[C@H]1O[C@H](O[C@H]2[C@H](O[C@@H]3O[C@H](CO)[C@@H](O)[C@H]3O)[C@@H](O)[C@H](N)C[C@@H]2N)[C@H](N)[C@@H](O)[C@@H]1O` [Ribostamycin sulfate salt] registered a glomerular separation of 0.722 ± 0.22. `Cc1ccc(S(=O)(=O)NC(=O)NN2CCCCCC2)cc1` [Tolazamide] had a glomerular separation of 0.828 ± 0.19.

Consider `CCN(CC)Cc1cc(Nc2ccnc3cc(Cl)ccc23)ccc1O` [Amodiaquin dihydrochloride dihydrate], for which the glomerular separation was 0.602 ± 0.18.

With `CS(=O)(=O)c1ccc([C@@H](O)[C@@H](CF)NC(=O)C(Cl)Cl)cc1` [Florfenicol], the glomerular separation was 1.03 ± 0.47. The value for `C[C@]12C=CC(=O)C=C1CC[C@@H]1[C@@H]2[C@@H](O)C[C@@]2(C)[C@H]1CC[C@]2(O)C(=O)CO` [Prednisolone] was 1.36 ± 0.94. `COc1cc(N)c(Cl)cc1C(=O)NC1CCN(Cc2ccccc2)CC1` [Clebopride maleate] showed a glomerular separation of 0.962 ± 0.3. The value for `NS(=O)(=O)c1cc(Cl)c(Cl)c(S(N)(=O)=O)c1` [Dichlorphenamide] was 0.91 ± 0.4. The value for `CCC1NC(=O)c2cc(S(N)(=O)=O)c(Cl)cc2N1` (stereo not given) [Quinethazone] was 0.951 ± 0.37; that for `CC(C)C(=O)Nc1ccc([N+](=O)[O-])c(C(F)(F)F)c1` [Flutamide] was 1.54 ± 1.1.

Turning to `CNCCCC1c2ccccc2C=Cc2ccccc21` [Protriptyline hydrochloride], the glomerular separation worked out at 0.765 ± 0.31. In turn, `COc1ccc(CN2CCN(C(c3ccc(F)cc3)c3ccc(F)cc3)CC2)c(OC)c1OC` [Lomerizine hydrochloride] gave a glomerular separation of 0.888 ± 0.33. The value for `c1ccc2[nH]c(-c3cscn3)nc2c1` [Tiabendazole] was 1.4 ± 0.65; that for `O=C1CN(/N=C/c2ccc([N+](=O)[O-])o2)C(=O)N1` [Nitrofurantoin] was 0.915 ± 0.35; that for `COc1cc2nc(N3CCN(C(=O)c4ccco4)CC3)nc(N)c2cc1OC` [Prazosin hydrochloride] was 0.618 ± 0.16. The value for `C[C@H](CCC(=O)O)[C@H]1CC[C@H]2[C@@H]3[C@@H](O)C[C@@H]4C[C@H](O)CC[C@]4(C)[C@H]3CC[C@]12C` [Urosiol] was 1.3 ± 0.7. Take `CC(C)(Oc1ccc(Cl)cc1)C(=O)O` [Clofibric acid]: the glomerular separation was 1.17 ± 0.56.

The compound `CCCc1nc2c(C)cc(-c3nc4ccccc4n3C)cc2n1Cc1ccc(-c2ccccc2C(=O)O)cc1` [Telmisartan] registered a glomerular separation of 1.22 ± 0.41.

Compound `CN(C)c1ccc(O)c2c1C[C@H]1C[C@H]3[C@H](N(C)C)C(O)=C(C(N)=O)C(=O)[C@@]3(O)C(O)=C1C2=O` [Minocycline hydrochloride] yielded a glomerular separation of 1.02 ± 0.2. The value for `CCN(CC)C(=O)/C(C#N)=C/c1cc(O)c(O)c([N+](=O)[O-])c1` [Entacapone] was 1.88 ± 1.4. The value for `O=C1CN(/N=C/c2ccc(-c3ccc([N+](=O)[O-])cc3)o2)C(=O)N1` [Dantrolene sodium salt] was 1.46 ± 0.66; that for `CN(C)CCC=C1c2ccccc2CCc2ccccc21` [Amitryptiline hydrochloride] was 1.3 ± 0.62. Consider `CC(C)(C)NCC(O)c1cc(O)cc(O)c1` (stereo not given) [Terbutaline hemisulfate], for which the glomerular separation was 1.1 ± 0.36. The value for `COc1ccccc1OCCNCC(O)COc1cccc2[nH]c3ccccc3c12` (stereo not given) [Carvedilol] was 1.02 ± 0.41; that for `CCN1CC(CCN2CCOCC2)C(c2ccccc2)(c2ccccc2)C1=O` (stereo not given) [Doxapram hydrochloride] was 0.953 ± 0.32.

The compound `N=C(N=C(N)N)N1CCOCC1` [Moroxidine hydrochloride] registered a glomerular separation of 1.26 ± 0.44. The value for `CCn1nc(C(=O)O)c(=O)c2cc3c(cc21)OCO3` [Cinoxacin] was 1.07 ± 0.43; that for `CCCCc1ccc2[nH]c(NC(=O)OC)nc2c1` [Parbendazole] was 2.51 ± 0.79; that for `CO[C@H]1/C=C/O[C@@]2(C)Oc3c(C)c(O)c4c(c3C2=O)C2=NC3(CCN(CC(C)C)CC3)NC2=C(NC(=O)/C(C)=C\C=C\[C@H](C)[C@H](O)[C@@H](C)[C@@H](O)[C@@H](C)[C@H](OC(C)=O)[C@@H]1C)C4=O` [Rifabutin] was 1.4 ± 0.24. The value for `C=CC1=C(C(=O)O)N2C(=O)[C@@H](NC(=O)/C(=N\OCC(=O)O)c3csc(N)n3)[C@H]2SC1` [Cefixime] was 1.32 ± 0.59; that for `CC(C)(C)C(=O)OCOC(=O)[C@@H]1N2C(=O)[C@@H](NC(=O)[C@H](N)c3ccccc3)[C@H]2SC1(C)C` [Pivampicillin] was 1.14 ± 0.47. The value for `NNC(=O)c1ccncc1` [Isoniazid] was 0.891 ± 0.099.
